Data reported in PubChem BioAssay (NCI).
About 83,000 compounds went through this panel and 20% of them were active in at least one assay; those are over-represented in the sample as a whole.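 Single-concentration screen, 48 h exposure, 96-well plates. Endpoint: percent growth. Below 10 = active.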 Unmarked numbers belong to inactive results. Activity calls are given as the source filed them.

What was measured:
Experiment in all cases: NCI-60 one-dose screen, 48 h (100 = growth as untreated, 0 = no growth, -100 = all killed)
Conditions in all cases: 10 µM unless noted
SR leukemia = test system: SR leukemia
OVCAR-8 ovarian = test system: OVCAR-8 ovarian
OVCAR-5 ovarian = test system: OVCAR-5 ovarian
OVCAR-4 ovarian = test system: OVCAR-4 ovarian
SK-OV-3 ovarian = test system: SK-OV-3 ovarian
IGROV1 ovarian = test system: IGROV1 ovarian
OVCAR-3 ovarian = test system: OVCAR-3 ovarian
HS 578T breast = test system: HS 578T breast
NCI/ADR-RES ovarian = test system: NCI/ADR-RES ovarian
T-47D breast = test system: T-47D breast
BT-549 breast = test system: BT-549 breast
MDA-MB-435 melanoma = test system: MDA-MB-435 melanoma
SW-620 colon = test system: SW-620 colon
MCF7 breast = test system: MCF7 breast
HCT-116 colon = test system: HCT-116 colon
HCC-2998 colon = test system: HCC-2998 colon
KM12 colon = test system: KM12 colon
RPMI-8226 leukemia = test system: RPMI-8226 leukemia

Structure (SMILES)	growth (SR leukemia)	growth (OVCAR-8 ovarian)	growth (OVCAR-5 ovarian)	growth (OVCAR-4 ovarian)	growth (SK-OV-3 ovarian)	growth (IGROV1 ovarian)	growth (OVCAR-3 ovarian)	growth (HS 578T breast)	growth (NCI/ADR-RES ovarian)	growth (T-47D breast)	growth (BT-549 breast)	growth (MDA-MB-435 melanoma)	growth (SW-620 colon)	growth (MCF7 breast)	growth (HCT-116 colon)	growth (HCC-2998 colon)	growth (KM12 colon)	growth (RPMI-8226 leukemia)
CCCCCCCC/C=C/CCCCCCCC1=NC(C)(C)CN1C(C)C	-46.7% (active)	-20.8% (active)	58.1%	18.9%	55.4%	-29.9% (active)	-55.7% (active)	6.92% (active)	-6.48% (active)	-29.2% (active)	60.9%	-58.3% (active)	-69.8% (active)	-60.5% (active)	-74.8% (active)	-91.8% (active)	-77.1% (active)	–
CCCCCc1c(C)[nH]c(/C=C2\N=C(c3ccc[nH]3)C=C2Oc2ccc(OC)cc2)c1C	-9.14% [100 µM] (active)	–	-65.3% [100 µM] (active)	-99.7% [100 µM] (active)	-63.2% [100 µM] (active)	-70.6% [100 µM] (active)	–	0.631% [100 µM] (active)	-78% [100 µM] (active)	-48.5% [100 µM] (active)	-91.5% [100 µM] (active)	-82.2% [100 µM] (active)	-56.5% [100 µM] (active)	-100% [100 µM] (active)	-99.4% [100 µM] (active)	-58.2% [100 µM] (active)	-90.9% [100 µM] (active)	-37.7% [100 µM] (active)
CCCCc1nc(Cl)c(C2CC(c3ccc(S(N)(=O)=O)cc3)=NN2c2ccc(C#N)cc2)[nH]1 (centres undefined)	80.5%	83.2%	88.5%	98.2%	96.4%	93%	92.5%	79.4%	107%	68.7%	80.6%	93.9%	91.8%	76.1%	85.8%	109%	99.8%	–
Cn1cnc([N+](=O)[O-])c1S(=O)(=O)Oc1ccccc1	56.1%	100%	103%	112%	101%	85.7%	1.83% (active)	105%	92%	5.06% (active)	100%	101%	56%	84.3%	68.4%	101%	100%	–
COc1cc(-c2nn(C(=O)NCCN3CCN(C)CC3)cc2-c2ccncc2)ccc1Cl	77.5%	24.5%	84.6%	78%	55.1%	75%	97.2%	76.9%	82.4%	62.2%	88.1%	80.4%	111%	76.5%	76.9%	93.7%	96.4%	–
c1ccc2oc(-c3cnc4nonc4n3)cc2c1	106%	93.6%	104%	106%	84.8%	87.2%	108%	89.2%	92.4%	79.7%	95.8%	109%	94%	88.5%	90.1%	120%	112%	–
O=C(Nc1cccc(-n2ccc3c(NC(=O)c4ccccc4)nccc32)c1)c1ccc(N2CCOCC2)c(C(F)(F)F)c1	2.76% (active)	16.3%	41.1%	51.7%	-6.21% (active)	8.99% (active)	26.9%	55.5%	14.3%	7.57% (active)	25.2%	5.17% (active)	26.9%	14%	12.5%	8.77% (active)	7.93% (active)	–
O=S(=O)(Cc1ccc(Cl)cc1Cl)c1ccc(Cl)cc1	24.3%	31.9%	53.9%	69.5%	9.24% (active)	36.1%	1.54% (active)	63.3%	-8.57% (active)	47.5%	62.7%	-33.1% (active)	37.5%	22.1%	26.9%	31.7%	33.6%	–
CCN1CCN(Cc2ccc(NC(=O)Nc3ccc(-n4ccc5c(NC(=O)c6ccccc6)nccc54)cc3)cc2C(F)(F)F)CC1	-30.9% (active)	-28.5% (active)	30.7%	78.8%	62.7%	43.9%	-51.9% (active)	74.1%	27.8%	75.6%	68.5%	-61.5% (active)	-11.9% (active)	-90% (active)	-83.6% (active)	68.3%	14.3%	–
CN1C(=O)C(C2=NNC(c3ccccc3C(=O)O)C2)C(=O)N(C)C1=O (centres undefined)	101%	103%	94.6%	99%	90.9%	106%	110%	93.6%	108%	87.4%	104%	104%	99.7%	99.7%	99.4%	117%	104%	–
COc1ccc(-c2nn(C(=O)NCCN(C)C)cc2-c2ccncc2)cc1Cl	20.5%	20.4%	76.9%	57.6%	9.29% (active)	54.1%	51.3%	66.5%	14.5%	37.1%	58.6%	-25.3% (active)	30.5%	19.3%	23.1%	76.4%	43.3%	–
Cn1cnc([N+](=O)[O-])c1S(=O)(=O)Oc1cccc2ccccc12	17.5%	73.3%	82.3%	81.3%	95.8%	36.9%	-73% (active)	99.7%	57.6%	-30.9% (active)	99.9%	67.9%	7.26% (active)	44.8%	17.8%	88.7%	88.9%	–
CCN1C(=O)N(CC)C2C1NN=c1s/c(=C\c3ccco3)c(=O)n12 (centres undefined)	17%	27.8%	36.7%	63.3%	31.6%	36.9%	-12% (active)	29.6%	9.31% (active)	27.8%	53.9%	-56.9% (active)	20.2%	12.1%	23.5%	23%	15.9%	–
Fc1cc(-c2cnc3nonc3n2)c(Cl)cc1Cl	86.5%	97.3%	88.6%	59.6%	98.5%	77%	10.3%	111%	102%	63.2%	99.7%	90.1%	38.7%	69.7%	7.65% (active)	103%	88.2%	–
CC(NC(=O)c1ccccc1)C(=O)Nc1ccccc1 (centres undefined)	89.9%	103%	107%	114%	113%	128%	135%	114%	108%	117%	104%	112%	108%	97.9%	97.2%	99.4%	108%	–
CCCCc1nc(Cl)c(C2CC(c3ccc(S(N)(=O)=O)cc3)=NN2c2cc(Cl)cc(Cl)c2)[nH]1 (centres undefined)	0.947% (active)	47.1%	65.7%	51.4%	69.6%	65.6%	45%	36.9%	90%	42.5%	60.3%	35.7%	58%	6.51% (active)	14.7%	29.4%	32.1%	–
CCN(CC)CCCCCCCCNc1c2ccc(Cl)cc2nc2ccc(OC)cc12	-63.6% (active)	–	-24% (active)	-49.8% (active)	-29.1% (active)	-9.45% (active)	-38.3% (active)	–	-29.8% (active)	-37.9% (active)	-82.6% (active)	-81.9% (active)	-31.9% (active)	-75.1% (active)	-63.8% (active)	-89.1% (active)	-49.5% (active)	-43.8% (active)
CCN1C(=O)N(CC)C2C1NC(=O)N2/N=C/C=C/c1ccccc1 (centres undefined)	20.3%	60.5%	80.1%	64.4%	36.7%	53.2%	7.58% (active)	34.8%	38.7%	34.2%	52.1%	-2.78% (active)	24.2%	12%	19.6%	64.2%	23.4%	–
